Measurements reported in PubChem BioAssay (NCI).
This is part of a sample that, as a whole, favours compounds with a hit. Of some 79,000 tested, about 15% had one in any assay. Activity calls are given as the source filed them. Rule as the data show it: active = growth inhibition above about 70%; inactive = the rest.

Legend:
[1] = NCI Yeast Anticancer Drug Screen. Data for the rad50 strain (AID 155);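 also: 0% = growth of vehicle-only cultures of the same strain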; conditions: S. cerevisiae rad50 strain growth inhibition; at 50.0 µM; hits give high values
Procedure, shortened: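 Yeast carrying a defined DNA repair defect were exposed to test compounds, and growth was compared with vehicle-treated controls to give percent inhibition.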

[2] = NCI Yeast Anticancer Drug Screen. Data for the mec2-1 strain (AID 157); conditions: S. cerevisiae mec2-1 strain, at 50.0 µM, hits give high values
Procedure, shortened: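 Test agents were screened against the mec2-1 yeast strain, with defined DNA repair or cell cycle alteration. Growth was scored as inhibition against vehicle-only controls.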

[3] = NCI Yeast Anticancer Drug Screen. Data for the sgs1 mgt1 strain (AID 161);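 also: 0% = growth of cultures given vehicle only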; conditions: S. cerevisiae sgs1 mgt1 strain, at 50.0 µM, hits give high values
Procedure, shortened: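 Inhibition of yeast growth, normalised to vehicle-treated controls, is reported for a strain bearing genetic alterations in DNA damage repair.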

[4] = NCI Yeast Anticancer Drug Screen. Data for the cln2 rad14 strain (AID 165);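 also: 0% = growth equal to vehicle treated cultures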; conditions: S. cerevisiae cln2 rad14 strain, at 50.0 µM, hits give high values
Procedure, shortened: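 Growth of compound-exposed yeast (cln2 rad14 genotype) measured and expressed as inhibition relative to vehicle.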

[5] = NCI Yeast Anticancer Drug Screen. Data for the bub3 strain (AID 167); conditions: S. cerevisiae bub3 mutant strain, at 50.0 µM, hits give high values
Procedure, shortened: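 Compounds were applied to a genetically altered yeast strain carrying a cell-cycle control defect. Growth inhibition was scored against vehicle-treated controls.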

[6] = NCI Yeast Anticancer Drug Screen. Data for the mlh1 rad18 strain (AID 175); conditions: S. cerevisiae mlh1 rad18 strain growth inhibition; at 50.0 µM; hits give high values
Procedure, shortened: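 In this whole-cell yeast screen, a strain with altered DNA damage repair is challenged with compound, and its growth is measured against matched vehicle-treated controls.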

Measured: growth inhibition

CC1=CCCCC1
inactive: [1] 3.85% | [2] 2.8% | [3] -1.35% | [4] -5.1% | [5] 8.65% | [6] -7.25%

CC(=O)OC1/C=C(/C)CCC2OC2(C)CC2OC(=O)C3(CC3)C12 (stereo unspecified)
inactive: [1] 0.85% | [2] -20.5% | [3] -2% | [4] 10.7% | [5] 1% | [6] -7.2%

O=C1NCC(c2ccccc2)(C2CC2)O1 (stereo unspecified)
inactive: [1] 7.85% | [2] 6.65% | [3] -13.3% | [4] -44.6% | [5] 5.1% | [6] -27.1%

COc1ccc(SC/C(=N\NOS(=O)(=O)c2ccc(C)cc2)c2ccccc2)cc1
inactive: [2] 34.1% | [4] 61% | [5] 61%
active: [1] 85.1% | [3] 93.3% | [6] 87.7%

COC1OC(COCc2ccccc2)C(OCc2ccccc2)C(OC)C1O (stereo unspecified)
inactive: [1] -37.6% | [2] -3% | [3] 5.6% | [4] -40.9% | [5] -2.3% | [6] -17.6%

COC(=O)[C@@H]1Cc2ccc(OC)c(c2)OCCC(=O)N1
inactive: [1] -37% | [2] 0% | [3] 21.7% | [4] -2.95% | [5] -13% | [6] -12.2%

CCOCCC(=O)OCCC(C)OC (stereo unspecified)
inactive: [1] 4.95% | [2] 11% | [3] 11.2% | [4] -26.4% | [5] -58.1% | [6] -37.2%

Cc1ccc(S(=O)(=O)O/C=C2/CCOC2=O)cc1
inactive: [1] 29.6% | [2] 43.2% | [3] 29.9% | [4] 28.8% | [5] 38.2% | [6] 60.9%

COc1cccc(NC(=O)CC(=O)NN2C(=O)/C(=C/c3ccc(N(CCC#N)CCC#N)cc3)N=C2c2cc([N+](=O)[O-])ccc2Cl)c1
inactive: [1] 17.4% | [2] -5.05% | [3] 16.4% | [4] -6.7% | [5] 0.3% | [6] 14.6%

O=c1[nH]c(=O)n(C2CC(O)C(CO)O2)cc1/C=C/Br (stereo unspecified)
inactive: [1] -17.9% | [2] -9.25% | [3] -8.95% | [4] -5.4% | [5] 7.35% | [6] -18.1%

CC1(C)CC(=O)C2=C(SC3=C(C2)C(=O)CC(C)(C)S3)S1
inactive: [1] -5.75% | [2] -2.5% | [3] 2.8% | [4] -7.25% | [5] -9.85% | [6] -3.3%

O=[N+]([O-])c1cn(CCNc2c3ccccc3nc3ccccc23)cn1
inactive: [1] 17.4% | [2] -5.35% | [3] 20.4% | [4] 10.6% | [5] -3.85% | [6] 16.8%

CC(C)=Cc1cc(C(=O)Nc2ccc(Cl)c(Cl)c2)nc(N)n1
inactive: [1] -25.2% | [2] -45.4% | [3] -10.6% | [4] -0.5% | [5] -41.8% | [6] -32.1%

COc1cc(/C=C/C(=N\NC(N)=S)c2sc(NNC(C)=O)nc2C)ccc1O
inactive: [1] 22.9% | [2] 6.8% | [3] 16.3% | [4] 21.2% | [5] 24.6% | [6] 14.8%

O=C1OC[C@H]2[C@@H]1[C@H]1O[C@@H]2C2=C(CCC2)C1=O
inactive: [1] -27.4% | [2] -38.8% | [3] -43.5% | [4] -19.7% | [5] -30.9% | [6] -51.3%

Cc1cc(=O)[nH]c(N/N=C/c2ccc(O)cc2)n1
inactive: [1] -28.9% | [2] -44.5% | [3] -14.7% | [4] 2.65% | [5] -30.4% | [6] -26.8%

COc1ccc(Nc2cnc3cc(N)ccc3n2)cc1OC
inactive: [1] -15.3% | [2] -21.6% | [3] -38.5% | [4] -8.35% | [5] -30.3% | [6] 1.7%

O=C(Cl)c1ccc2c(c1)C(=O)OC2=O
inactive: [1] 22.5% | [2] -8.9% | [3] -11.2% | [4] 5.4% | [5] 9.55% | [6] -10.4%

COc1ccc(N=C(N)N=C(N)N)cc1
inactive: [1] -3.3% | [2] -2% | [3] -6.9% | [4] 8.2% | [5] -2.65% | [6] 0%

CCCC(=O)NC(Nc1ccc(S(=O)(=O)Nc2ccc(OC)nn2)cc1)(C(F)(F)F)C(F)(F)F
inactive: [1] 1.55% | [2] -19.1% | [3] -0.6% | [4] 0.35% | [5] -16.8% | [6] -9.25%

CCCS(=O)(=O)CCCCCCCCCCC(=O)O
inactive: [1] -5.45% | [2] -11.4% | [3] -7.8% | [4] -28.7% | [5] -7.15% | [6] -6.2%

O=C(Nc1ccccc1SC(/C=C/NNC1=NC(c2ccccc2)C(c2ccccc2)=NN1)c1ccccc1)c1ccc(Cl)cc1Cl (stereo unspecified)
inactive: [1] -35% | [2] -7.7% | [3] -22.8% | [4] 24.8% | [5] 0.15% | [6] -13.4%

CC1(C)SC2C(C(=O)O)N=C(Cc3ccccc3)N2C1C(=O)O (stereo unspecified)
inactive: [1] 3.2% | [2] -17.9% | [3] -23.4% | [4] 1.45% | [5] -34% | [6] -7.05%

CCCS(=O)(=O)N1CC(C)OC(C)C1 (stereo unspecified)
inactive: [1] 2.35% | [2] -16.9% | [3] 3.5% | [4] -7.1% | [5] -10.7% | [6] 3.2%

C=C(COC(C)=O)CC(/C=C(\C)CCC=C(C)C)OC(C)=O (stereo unspecified)
inactive: [1] -6.25% | [2] -1.15% | [3] 8.9% | [4] -11.5% | [5] -5.25% | [6] 11%

C(CCc1nnc2c(n1)CCCC2)Cc1nnc2c(n1)CCCC2
inactive: [1] -7.6% | [2] -17.9% | [3] -1.05% | [4] -12.1% | [5] 10.1% | [6] -2.4%

CCOS(=O)(=O)c1ccc(F)c([N+](=O)[O-])c1
inactive: [1] 7.3% | [2] 5.6% | [3] -1.9% | [4] -47% | [5] 2.65% | [6] -2.1%

CCCC(C(O)CC)[N+](=O)[O-] (stereo unspecified)
inactive: [1] 8.65% | [2] -16.1% | [3] 11.7% | [4] 5.35% | [5] -6.25% | [6] 21.6%

CC(C)OCN1COCN=C1NC#N
inactive: [1] 38.2% | [2] 12.2% | [3] 23.1% | [4] 28.7% | [5] -10.4% | [6] 33%

CC(=O)/C=C/C1=C(C)CCCC1(C)C (tested in a mixture with another compound)
inactive: [1] 19.7% | [2] 1% | [3] 9.2% | [4] -3.25% | [5] 24.3% | [6] 5.7%

COC(=O)c1cc(OC)nc(Cl)n1
inactive: [1] 3.9% | [2] 13.2% | [3] 1.45% | [4] -37% | [5] -11.9% | [6] 1.9%

Nc1nc(N)c2cc(CNc3ccc(C(=O)NC(C(=O)O)C(=O)O)cc3)ccc2n1
inactive: [1] -39.1% | [2] 8.1% | [3] -3.15% | [4] -16.6% | [5] -14.2% | [6] -15.6%

O=C(Nc1nc(C23CC4CC(CC(C4)C2)C3)cs1)c1cc2ccc(O)cc2oc1=O
inactive: [1] 0.7% | [2] 15.8% | [3] 3.55% | [4] 21.9% | [5] 0.2% | [6] -16.6%

Clc1ccc(Cl)c(NNc2cc(Cl)ccc2Cl)c1
inactive: [1] -29.1% | [2] -45.5% | [3] -3.9% | [4] -0.9% | [5] -39.5% | [6] -34.5%

COC(=O)c1cc2ccc(O)c(O)c2cn1
inactive: [1] 41.1% | [2] 25.8% | [3] 60.3% | [4] 18.9% | [5] 62.4% | [6] 24.9%

Cc1[nH]ccc(=O)c1OC(=O)C12CC3CC(CC(C3)C1)C2
inactive: [1] 15.8% | [2] 16.6% | [3] 36% | [4] 19.2% | [5] 2.7% | [6] 23%

CC(=O)OCC1OCOC2C(COC(C)=O)OCOC12 (stereo unspecified)
inactive: [1] 3.55% | [2] 2.6% | [3] -8.15% | [4] -24.4% | [5] 3.85% | [6] -8.5%

COc1cccc(N=N/C(=N/NC(=O)c2cc(Cl)ccc2O)c2ccc(N(CCC#N)CCC#N)cc2C)c1
inactive: [1] -18.9% | [2] -16.8% | [3] -18.9% | [4] -18.6% | [5] -17.9% | [6] -47.6%

Nc1ccccc1OCCOCCOc1ccccc1N
inactive: [1] -31.9% | [2] -2.65% | [3] -8.45% | [4] 45.4% | [5] 14.9% | [6] -10.5%

CCOC(=O)C(C)CC(C)C(=O)OCC (stereo unspecified)
inactive: [1] 20.6% | [2] -26% | [3] -19.3% | [4] -2.85% | [5] 9.9% | [6] 2.5%

C=C1C(=O)OC2/C=C(\C)CC(O)/C=C(/C)CC(OC(=O)C(O)(CO)C(C)S)C12 (stereo unspecified)
inactive: [1] -14% | [2] 6.55% | [3] -22.4% | [4] 3% | [5] -3.8% | [6] -22.7%
